CYP2C19 inhib = blocks human cytochrome P450 2C19 | CYP2C19 Supersomes, luciferin-H EGE luminescence, 30 min | 96,000 tested, 21% active | P33261 | inhibition, % at 5 µM | AID 778;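 active = CYP2C19 inhibition above a set limit at 5 µM in the primary screen, cut at about 50% in these data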;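 also: plate controls were negative control wells for no effect and 2.5 mM tranylcypromine positive control for full effect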
CYP2C19 activ = increases human CYP2C19 enzyme activity; activation factor at 5 µM; recombinant CYP2C19, luciferin-H EGE luminescence; active compounds read high; 0 = fully inhibited enzyme, 1 = untreated enzyme; 96,000 tested, under 10 active;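 active = activation factor of at least 2 at 5 µM in the primary screen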;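 also: 0 = wells with 2.5 mM tranylcypromine and 1 = vehicle-only wells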
PostGolgi yeast = growth inhibition of a yeast mutant, post-Golgi transport screen; 98,000 tested, 0.9% active; post-Golgi transport phenotypic cell assay; inhibition, % at 10 µM; AID 739;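 also: yeast cells grown in 1536-well plates; yeast grown about 18 h at 30C before absorbance read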
CYP2C9 act = CYP2C9 (human) activation | recombinant CYP2C9, luciferin-H conversion, luminescence; active compounds read high; factor 1 = untreated enzyme, 0 = blocked | P11712 | 96,000 tested, 1.4% active | AID 1024 | activation factor at 5 µM;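 active = activation factor of 2 or more for CYP2C9 at a 5 µM dose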;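 also: 0 = sulfaphenazole-blocked wells and 1 = vehicle-only wells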
Target sequence (P11712 whole entry, looked up): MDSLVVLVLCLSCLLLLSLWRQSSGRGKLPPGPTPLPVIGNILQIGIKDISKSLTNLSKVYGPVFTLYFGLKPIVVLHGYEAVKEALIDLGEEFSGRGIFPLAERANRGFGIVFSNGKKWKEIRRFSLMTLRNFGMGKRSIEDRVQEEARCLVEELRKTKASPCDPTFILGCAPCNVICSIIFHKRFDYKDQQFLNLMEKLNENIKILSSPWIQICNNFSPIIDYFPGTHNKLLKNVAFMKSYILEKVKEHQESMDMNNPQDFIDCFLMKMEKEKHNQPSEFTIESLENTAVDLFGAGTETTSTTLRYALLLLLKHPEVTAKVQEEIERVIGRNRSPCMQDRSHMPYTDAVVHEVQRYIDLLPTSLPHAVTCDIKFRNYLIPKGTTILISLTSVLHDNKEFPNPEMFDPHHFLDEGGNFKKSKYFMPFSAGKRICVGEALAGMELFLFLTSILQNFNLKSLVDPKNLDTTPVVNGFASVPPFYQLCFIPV
PostGolgi ctrl = yeast control strain growth, post-Golgi counter-screen; inhibition, % at 10 µM; 98,000 tested, 5% active; AID 738; efflux-deficient yeast background strain, growth absorbance A615, 16 h
CYP2C9 inhib = inhibitors of human CYP2C9; CYP2C9 Supersomes, luciferin-H conversion, luminescence; inhibition, % at 5 µM; 96,000 tested, 20% active; AID 777;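 active = blocking of liver enzyme CYP2C9 beyond about 50% at 5 µM, limit read from the data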
Starred values were filed as active, the others as inactive. Sampled rows, rich in hits. Any-hit rate of the full collection: about 32%. Rule as the data show it, unless noted: active = inhibition above about 30%; inactive = the rest.

What do the screens show for `COc1cc(/C=C(/C(=O)c2cccs2)c2nc3ccccc3[nH]2)cc(OC)c1O`?
CYP2C19 inhib: 51.2*; CYP2C19 activ: 0.5; PostGolgi yeast: -3.0; CYP2C9 act: 0.1; PostGolgi ctrl: 4.1; CYP2C9 inhib: 85.5*

Results for COc1cccc(C(=O)NCC(c2cccnc2)N2CCN(c3ccccc3OC)CC2)c1 (configuration not stated) ?
PostGolgi yeast: 0.6; PostGolgi ctrl: -11.1

Results for COc1ccc(/C=N/NC(=O)CC(=O)NCc2cccnc2)cc1 ?
CYP2C19 inhib: -8.4; CYP2C19 activ: 1.1; PostGolgi yeast: 12.3; CYP2C9 act: 0.8; PostGolgi ctrl: -3.8; CYP2C9 inhib: 19.1

Results for Nc1nonc1-c1noc(N2CCOCC2)n1 ?
PostGolgi yeast: 12.9; PostGolgi ctrl: 9.1

Results for CCCC(=O)NCCSC ?
CYP2C19 inhib: -4.9; CYP2C19 activ: 1; PostGolgi yeast: 7.5; CYP2C9 act: 1.1; PostGolgi ctrl: 3.8; CYP2C9 inhib: -5.2

How did O=C(c1csc2ccccc12)N1CCN(c2ccc(Cl)c(Cl)c2)CC1 do in these assays?
CYP2C19 inhib: 30.9; CYP2C19 activ: 0.7; PostGolgi yeast: 18.2; CYP2C9 act: 1.8; PostGolgi ctrl: 36.1*; CYP2C9 inhib: -83.8

How did Cn1c(SCC(=O)c2cc3ccccc3o2)nnc1-c1ccccc1 do in these assays?
CYP2C19 inhib: 83.8*; CYP2C19 activ: 0.2; PostGolgi yeast: 6.6; CYP2C9 act: 0.3; PostGolgi ctrl: 9.1; CYP2C9 inhib: 68.2*

How did O=C(Cc1ncc(C(F)(F)F)cc1Cl)Nc1ccc(F)cc1 do in these assays?
CYP2C19 inhib: 91.2*; CYP2C19 activ: 0.1; PostGolgi yeast: -5.0; CYP2C9 act: 0.9; PostGolgi ctrl: 9.5; CYP2C9 inhib: 9.8

How did COc1ccc2nc(NC(=O)CCc3nc(-c4ccccc4F)no3)sc2c1 do in these assays?
CYP2C19 inhib: 27.1; CYP2C19 activ: 0.7; PostGolgi yeast: -4.4; CYP2C9 act: 0.5; PostGolgi ctrl: 3.5; CYP2C9 inhib: 47.7

How did Clc1ccc(Cn2cc(Br)cn2)cc1Cl do in these assays?
CYP2C19 inhib: 72.4*; CYP2C19 activ: 0.3; PostGolgi yeast: 0.3; CYP2C9 act: 0.6; PostGolgi ctrl: 18.1; CYP2C9 inhib: 38.7

Results for CCOC(=O)CC1(c2ccccc2)CCOC(C)(C)C1 (configuration not stated) ?
CYP2C19 inhib: 87.4*; CYP2C19 activ: 0.1; PostGolgi yeast: -10.3; CYP2C9 act: 0.7; PostGolgi ctrl: 2.0; CYP2C9 inhib: 34.0

How did O=c1[nH]c2cccnc2n1Cc1ccccc1 do in these assays?
CYP2C19 inhib: 50.9*; CYP2C19 activ: 0.5; PostGolgi yeast: -7.3; CYP2C9 act: 0.1; PostGolgi ctrl: 7.9; CYP2C9 inhib: 93.8*

What do the screens show for `CCC1CCc2c(sc(NC(=O)c3ccoc3C)c2C(N)=O)C1` (configuration not stated)?
CYP2C19 inhib: 9.3; CYP2C19 activ: 0.9; PostGolgi yeast: -1.1; CYP2C9 act: 0.6; PostGolgi ctrl: 30.3*; CYP2C9 inhib: 42.2

How did CCOc1cc(/C=C2/C(=O)N(c3ccccc3)N=C2C)ccc1OC(=O)c1ccco1 do in these assays?
PostGolgi yeast: 12.3; PostGolgi ctrl: -3.5

What do the screens show for `Cc1csc(NC(=O)CN(C)S(=O)(=O)c2cccc3cccnc23)n1`?
CYP2C19 inhib: 90.6*; CYP2C19 activ: 0.1; PostGolgi yeast: -5.2; CYP2C9 act: 0.2; PostGolgi ctrl: 4.8; CYP2C9 inhib: 84.2*

How did CN(C)C(/C=C/Nc1ccc(C#N)cc1)=C(C#N)C#N do in these assays?
CYP2C19 inhib: 57.7*; CYP2C19 activ: 0.4; PostGolgi yeast: 1.3; CYP2C9 act: 0.8; PostGolgi ctrl: 1.3; CYP2C9 inhib: 24.6

How did Cc1cccc(-c2nnc(SCc3ccccc3)o2)c1 do in these assays?
CYP2C19 inhib: 9.3; CYP2C19 activ: 0.9; PostGolgi yeast: -4.8; CYP2C9 act: 1.1; PostGolgi ctrl: 1.4; CYP2C9 inhib: -9.6

How did COc1ccc(N2CCN(C(=O)CSc3nnc(COc4cccc5cccnc45)o3)CC2)cc1 do in these assays?
CYP2C19 inhib: 0.2; CYP2C19 activ: 1; PostGolgi yeast: -2.5; CYP2C9 act: 1; PostGolgi ctrl: 3.3; CYP2C9 inhib: 2.1

Results for CN(C)CC(C)(C)CNS(=O)(=O)c1ccc(Cl)c(Cl)c1 ?
CYP2C19 inhib: 83.3*; CYP2C19 activ: 0.2; PostGolgi yeast: -5.1; CYP2C9 act: 0.5; PostGolgi ctrl: -2.5; CYP2C9 inhib: 50.0*
